The target of test [1] is Cytochrome P450 2D6 (Homo sapiens) (UniProt P10635). Kind of test: Cytochrome P450 Family 2 Subfamily D Member 6 (CYP2D6) small molecule antagonists: luciferase reporter qHTS assay (AID 1671196). Further: nearly all actives have a fitted effect of over 50% in size. Further: potency means the concentration at half of the fitted maximal effect. In short, it runs like this: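 Luminogenic proluciferin substrate, CYP2D6 enzyme; 10 min RT preincubation with compound, NADPH regeneration system added, 1 h RT. Stop/detection reagent, 20 min RT, luminescence read (RLU). Signal proportional to CYP activity.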
For orientation: In a reporter assay the amount or activity of a reporter protein is the signal.

Test [2] concerns the target Cytochrome P450 2C19 (Homo sapiens) (UniProt P33261). Kind of test: Cytochrome P450 Family 2 Subfamily C Member 19 (CYP2C19) small molecule antagonists: luciferase reporter qHTS assay (AID 1671197). Further: nearly all actives have a fitted effect of over 65% in size. Further: potency means the concentration at half of the fitted maximal effect. The procedure, abridged:
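Luminescent readout of CYP2C19 activity: luciferin product detected 20 min after adding detection reagent. Before that, compound and enzyme-substrate mix preincubated 10 min at room temperature; NADPH-regenerating system started a 1 h, 37C reaction. Ketoconazole as positive control.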

Test [3] deals with Cytochrome P450 2C9 (Homo sapiens) (UniProt P11712). The test can be described thus: Cytochrome P450 Family 2 Subfamily C Member 9 (CYP2C9) small molecule antagonists: luciferase reporter qHTS assay (AID 1671198). Further: nearly all actives have a fitted effect of over 50% in size. Further: potency means the concentration at half of the fitted maximal effect. The procedure, abridged:
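P450-Glo proluciferin substrate with CYP2C9 enzyme; 10 min RT preincubation, then NADPH regeneration 1 h at 37C; luciferin detection reagent 20 min RT, luminescence in relative luminescence units.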

Test [4] has as its target Cytochrome P450 1A2 (Homo sapiens) (UniProt P05177). The test can be described thus: Cytochrome P450 Family 1 Subfamily A Member 2 (CYP1A2) small molecule antagonists: luciferase reporter qHTS assay (AID 1671199). Further: nearly all actives have a fitted effect of over 50% in size. Further: potency means the concentration at half of the fitted maximal effect. In short, it runs like this:
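Luminescence readout (relative luminescence units) after luciferin detection reagent, 20 min RT. Preceded by 1 h room-temperature CYP1A2 reaction with NADPH regeneration solution following 10 min compound preincubation with enzyme and proluciferin substrate. Furafylline positive control.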

For test [5], the target named is Voltage-gated inwardly rectifying potassium channel KCNH2 (Homo sapiens) (UniProt Q12809). Kind of test: Human Ether-a-go-go-Related Gene (hERG) channel small molecule antagonists: fluorescence cell-based qHTS assay (AID 1671200). Further: nearly all actives have a fitted effect of over 50% in size. Further: potency means the concentration at half of the fitted maximal effect. The procedure, abridged: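 Fluorescence at 540 nm emission (480 nm excitation) was recorded kinetically for 2 min at 1-second intervals once the thallium-containing stimulus reached cells previously loaded with FluxOR II dye.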

The target in test [6] is Cytochrome P450 3A4 (Homo sapiens) (UniProt P08684). Kind of test: Cytochrome P450 Family 3 Subfamily A Member 4 (CYP3A4) small molecule antagonists: luciferase reporter qHTS assay (AID 1671201). The procedure, abridged:
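qHTS, 1536-well. CYP3A4 + proluciferin substrate, cpd 10 min RT → NADPH regen 1 h RT → detection reagent 20 min → luminescence (RLU). Ketoconazole positive control.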

“And” between values parts separate entries of the source, which are not always exact repeats. Identical values can stand only once. Records with an inconclusive call do not appear. More than one record can exist for a structure, and the calls need not agree. The source made the active and inactive calls. The call rests on the fitted dose curve; in most records, active means well fitted curve in the direction sought with a large enough effect in the repeat runs; inconclusive means weak or mixed curves; inactive means no such curve, though single readings can be large; an effect the other way counts as inactive or inconclusive.

Experimental findings from PubChem BioAssay (Tox21) are described below.

Sequence of Cytochrome P450 1A2 (Homo sapiens) (P05177 whole entry, looked up): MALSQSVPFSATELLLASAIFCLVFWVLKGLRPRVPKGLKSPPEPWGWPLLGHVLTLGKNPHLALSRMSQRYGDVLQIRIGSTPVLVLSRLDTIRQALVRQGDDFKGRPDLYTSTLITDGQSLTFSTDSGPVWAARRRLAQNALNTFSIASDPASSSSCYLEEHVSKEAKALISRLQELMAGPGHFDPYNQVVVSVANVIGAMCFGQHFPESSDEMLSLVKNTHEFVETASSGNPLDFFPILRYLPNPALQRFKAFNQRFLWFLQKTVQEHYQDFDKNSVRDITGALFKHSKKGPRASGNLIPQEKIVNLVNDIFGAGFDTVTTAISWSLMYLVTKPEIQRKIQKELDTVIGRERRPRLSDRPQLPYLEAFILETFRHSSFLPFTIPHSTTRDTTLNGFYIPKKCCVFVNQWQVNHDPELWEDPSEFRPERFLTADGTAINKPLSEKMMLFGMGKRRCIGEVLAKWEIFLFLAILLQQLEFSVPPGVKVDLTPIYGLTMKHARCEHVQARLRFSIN
Sequence of Cytochrome P450 2C19 (Homo sapiens) (P33261 whole entry, looked up): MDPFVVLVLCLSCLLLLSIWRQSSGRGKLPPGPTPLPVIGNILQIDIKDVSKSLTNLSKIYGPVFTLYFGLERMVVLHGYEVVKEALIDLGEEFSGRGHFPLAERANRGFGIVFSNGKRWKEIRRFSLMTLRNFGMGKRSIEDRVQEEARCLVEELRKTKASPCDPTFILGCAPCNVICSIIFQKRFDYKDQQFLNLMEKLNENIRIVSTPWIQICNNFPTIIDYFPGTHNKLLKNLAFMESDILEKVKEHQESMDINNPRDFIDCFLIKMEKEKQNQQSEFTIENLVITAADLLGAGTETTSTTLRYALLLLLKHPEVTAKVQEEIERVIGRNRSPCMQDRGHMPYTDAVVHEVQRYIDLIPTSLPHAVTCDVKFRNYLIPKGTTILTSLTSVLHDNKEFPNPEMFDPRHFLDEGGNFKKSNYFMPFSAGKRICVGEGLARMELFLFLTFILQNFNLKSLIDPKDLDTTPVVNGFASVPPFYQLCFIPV
Sequence of Cytochrome P450 3A4 (Homo sapiens) (P08684 whole entry, looked up): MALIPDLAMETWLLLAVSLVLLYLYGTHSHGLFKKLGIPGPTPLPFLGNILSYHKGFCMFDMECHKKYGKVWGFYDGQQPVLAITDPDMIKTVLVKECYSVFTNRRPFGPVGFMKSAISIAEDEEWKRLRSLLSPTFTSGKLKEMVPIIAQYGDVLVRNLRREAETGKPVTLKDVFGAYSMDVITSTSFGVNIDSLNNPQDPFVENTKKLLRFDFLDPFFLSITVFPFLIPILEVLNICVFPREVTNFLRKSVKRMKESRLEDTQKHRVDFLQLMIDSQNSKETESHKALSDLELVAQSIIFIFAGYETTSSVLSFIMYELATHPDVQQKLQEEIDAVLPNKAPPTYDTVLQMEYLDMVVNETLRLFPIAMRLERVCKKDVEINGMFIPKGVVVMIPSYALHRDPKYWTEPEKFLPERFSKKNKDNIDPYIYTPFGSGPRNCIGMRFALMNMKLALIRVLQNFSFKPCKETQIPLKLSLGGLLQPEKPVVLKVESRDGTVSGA
Sequence of Voltage-gated inwardly rectifying potassium channel KCNH2 (Homo sapiens) (Q12809 whole entry, looked up): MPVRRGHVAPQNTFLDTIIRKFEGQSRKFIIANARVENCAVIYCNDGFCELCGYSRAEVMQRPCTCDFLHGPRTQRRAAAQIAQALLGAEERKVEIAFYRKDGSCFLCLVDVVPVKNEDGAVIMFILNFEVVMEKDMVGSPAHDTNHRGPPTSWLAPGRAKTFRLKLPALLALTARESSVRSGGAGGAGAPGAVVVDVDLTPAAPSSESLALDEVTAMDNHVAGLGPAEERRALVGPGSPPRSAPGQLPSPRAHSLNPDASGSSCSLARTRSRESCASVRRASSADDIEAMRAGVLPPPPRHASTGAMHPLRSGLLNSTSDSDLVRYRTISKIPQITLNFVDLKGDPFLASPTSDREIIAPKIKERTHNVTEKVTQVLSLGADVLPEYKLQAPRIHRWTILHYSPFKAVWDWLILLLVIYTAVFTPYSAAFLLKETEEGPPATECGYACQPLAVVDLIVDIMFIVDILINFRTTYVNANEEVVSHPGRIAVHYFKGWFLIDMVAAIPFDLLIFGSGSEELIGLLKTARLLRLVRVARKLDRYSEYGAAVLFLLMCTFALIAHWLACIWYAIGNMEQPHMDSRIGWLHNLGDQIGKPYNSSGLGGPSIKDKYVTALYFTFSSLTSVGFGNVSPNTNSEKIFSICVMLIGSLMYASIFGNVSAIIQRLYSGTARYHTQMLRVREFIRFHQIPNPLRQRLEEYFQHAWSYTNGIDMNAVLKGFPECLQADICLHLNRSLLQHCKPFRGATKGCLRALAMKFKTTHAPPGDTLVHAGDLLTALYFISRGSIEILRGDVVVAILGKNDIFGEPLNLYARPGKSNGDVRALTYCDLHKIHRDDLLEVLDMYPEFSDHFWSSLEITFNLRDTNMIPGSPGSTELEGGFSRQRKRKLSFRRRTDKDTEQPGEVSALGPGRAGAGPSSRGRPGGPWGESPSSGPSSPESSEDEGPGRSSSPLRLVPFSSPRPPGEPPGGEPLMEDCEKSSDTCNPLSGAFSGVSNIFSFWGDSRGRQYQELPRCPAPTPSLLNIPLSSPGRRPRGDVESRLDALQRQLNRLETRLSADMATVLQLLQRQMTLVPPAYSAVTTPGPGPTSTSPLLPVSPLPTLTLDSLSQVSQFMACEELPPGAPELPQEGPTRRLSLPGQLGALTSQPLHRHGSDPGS
Sequence of Cytochrome P450 2D6 (Homo sapiens) (P10635 whole entry, looked up): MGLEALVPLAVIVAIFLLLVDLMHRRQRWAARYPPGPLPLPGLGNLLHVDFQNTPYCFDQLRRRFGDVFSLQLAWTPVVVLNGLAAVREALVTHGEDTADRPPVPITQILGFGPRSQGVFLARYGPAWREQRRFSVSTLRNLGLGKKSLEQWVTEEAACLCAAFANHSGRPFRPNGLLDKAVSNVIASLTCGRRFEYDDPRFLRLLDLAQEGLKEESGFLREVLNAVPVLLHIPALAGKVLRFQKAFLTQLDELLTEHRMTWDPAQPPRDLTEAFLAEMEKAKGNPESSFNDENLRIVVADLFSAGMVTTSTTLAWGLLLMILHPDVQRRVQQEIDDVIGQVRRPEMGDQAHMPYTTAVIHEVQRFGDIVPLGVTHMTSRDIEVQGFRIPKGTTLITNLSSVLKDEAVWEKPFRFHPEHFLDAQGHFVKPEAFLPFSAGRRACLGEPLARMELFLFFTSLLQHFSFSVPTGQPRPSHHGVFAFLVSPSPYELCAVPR
Sequence of Cytochrome P450 2C9 (Homo sapiens) (P11712 whole entry, looked up): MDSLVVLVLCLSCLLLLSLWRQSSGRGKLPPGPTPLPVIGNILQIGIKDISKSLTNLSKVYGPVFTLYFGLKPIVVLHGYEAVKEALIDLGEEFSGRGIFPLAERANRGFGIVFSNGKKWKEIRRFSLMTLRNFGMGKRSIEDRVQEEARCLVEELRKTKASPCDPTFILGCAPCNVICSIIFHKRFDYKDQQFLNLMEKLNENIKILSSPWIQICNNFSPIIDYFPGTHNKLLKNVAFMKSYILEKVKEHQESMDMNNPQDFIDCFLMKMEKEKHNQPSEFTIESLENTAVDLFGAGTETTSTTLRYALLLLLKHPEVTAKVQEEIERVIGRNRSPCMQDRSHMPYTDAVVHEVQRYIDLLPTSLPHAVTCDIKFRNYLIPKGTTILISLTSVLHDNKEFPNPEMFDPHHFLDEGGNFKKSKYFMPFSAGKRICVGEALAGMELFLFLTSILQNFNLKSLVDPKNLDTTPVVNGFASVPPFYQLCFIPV

As to `COc1ccccc1O`, the Potency entry in test [1], in test [2], in test [3] and in test [5] was “inactive” in each case. The Potency entry in test [4] was “inactive and 52.6 µM (active)”.

As to `CC(=O)OC/C=C(C)/C=C/C=C(C)/C=C/C1=C(C)CCCC1(C)C`, the Potency in test [1] was 34.7 µM (active) and inactive; in test [2] it was 39 µM (active) and 35.6 µM (active); in test [3], 31 µM (active) and 31.7 µM (active) and 19.5 µM (active). The Potency entry in test [4] and in test [5] was “inactive” in each case.

Regarding `CC(=O)Oc1ccccc1C(=O)O`, the Potency entry in test [1], in test [3] and in test [5] was “inactive” each time. Moreover, the Potency was 79.2 µM (active) and inactive in test [2]; “inactive and 24.5 µM (active)” in test [4].

For `C=CCOC(=O)CC(C)C`, the Potency entry in test [1], in test [2], in test [3], in test [4] and in test [5] was “inactive” each time.

Regarding `CCCCCCCCOc1ccc(C(=O)c2ccccc2)c(O)c1`, the Potency result in test [1], in test [4] and in test [5] was “inactive” each time. For the same compound, the Potency result in test [2] was “inactive and 35.6 µM (active)”; in test [3], 12.6 µM (active).

Turning to `COc1cc(C=O)ccc1O`, the Potency entry in test [1], in test [2], in test [3], in test [4], in test [5] and in test [6] was “inactive” in each case.

For the compound `CCN1CCCC1=O`, the Potency result in test [1], in test [2], in test [3], in test [4] and in test [5] was “inactive” throughout.

As to `Nc1cccc(N)c1`, the Potency in test [1] is 39.8 µM (active) and 31.3 µM (active) and inactive; in test [2] it was 56.3 µM (active) and 39.4 µM (active); in test [3], 70.9 µM (active); in test [4], 63.2 µM (active) and 39.4 µM (active) and 31.7 µM (active). Also, in test [5], the Potency entry was “inactive”.

In the case of `CCCCNC(=O)NS(=O)(=O)c1ccc(N)cc1`, the Potency result in test [1], in test [2], in test [3], in test [4], in test [5] and in test [6] was “inactive” in each case.

Take `O=C1CCCCCN1`: the Potency entry in test [1], in test [3], in test [4] and in test [5] was “inactive” each time. Further, in test [2], the Potency is 40 µM (active) and inactive.

On to `Oc1cccc(O)c1`, for which the Potency entry in test [1], in test [2], in test [3], in test [4] and in test [5] was “inactive” in each case.

With `CCCCC/C(C=O)=C\c1ccccc1`, the Potency in test [1] was 63.4 µM (active) and inactive; in test [2] it was 35.6 µM (active) and 39.9 µM (active) and inactive; in test [3], 39.9 µM (active); in test [4], 28.3 µM (active) and 35.6 µM (active) and 5.49 µM (active). Also, in test [5], the Potency entry was “inactive”.

Turning to `COc1ccccc1NC(=O)CC(C)=O`, the Potency entry in test [1], in test [3] and in test [5] was “inactive” each time. The Potency is 78.5 µM (active) and inactive in test [2]; 31.3 µM (active) and 35.6 µM (active) in test [4].

In the case of `CCCCOCCOCCSC#N`, the Potency result in test [1], in test [3] and in test [5] was “inactive” each time. Moreover, the Potency in test [2] was 8.4 µM (active) and inactive; in test [4], 6.67 µM (active) and 11.1 µM (active).

For the compound `COC(=O)c1ccc(O)cc1`, the Potency entry in test [1], in test [2], in test [3], in test [5] and in test [6] was “inactive” in each case. Moreover, in test [4], the Potency is 32 µM (active) and 35.6 µM (active) and 27.5 µM (active).

With `Cc1cccc(Nc2cc(Cl)nc(SCC(=O)O)n2)c1C`, the Potency entry in test [1], in test [4] and in test [5] was “inactive” in each case. The Potency entry is “inactive and 7.76 µM (active)” in test [2]; 31.7 µM (active) and 29.2 µM (active) and 17.4 µM (active) in test [3].

With `COc1ccc(C(=O)c2ccccc2)c(O)c1`, the Potency in test [1] is 44.1 µM (active); in test [2], 5.55 µM (active) and 10 µM (active) and 4.9 µM (active); in test [3] it was 39.3 µM (active) and 35.6 µM (active) and 24.5 µM (active); in test [4], 19.7 µM (active) and 22.4 µM (active) and 12.9 µM (active); in test [5], 38.3 µM (active) and inactive.

With `O=C1OC(c2ccc(O)cc2)(c2ccc(O)cc2)c2ccccc21`, the Potency in test [1] is 71 µM (active) and inactive; in test [2] it was 28.1 µM (active) and 17.8 µM (active) and 11 µM (active); in test [3] it was 19.9 µM (active) and 20 µM (active) and 12.3 µM (active); in test [4] it was 56 µM (active) and inactive; in test [5], “inactive and 38.9 µM (active)”.

As to `O=c1c(-c2ccc(O)cc2)coc2cc(O)cc(O)c12`, the Potency result in test [1] and in test [5] was “inactive” throughout. In addition, the Potency in test [2] was 55.5 µM (active) and 89.4 µM (active); in test [3] it was 55.5 µM (active) and 71 µM (active) and inactive; in test [4], 19.7 µM (active) and 39.9 µM (active).

With `CCN(CC)CCOC(=O)c1ccc(N)cc1`, in test [1], the Potency is 5.95 µM (active) and 15.5 µM (active). Besides, the Potency result in test [2], in test [3], in test [4] and in test [5] was “inactive” each time.
